# About 2,100 (0.53%) of roughly 400,000 compounds were called active. Not shown: some 14% with an inconclusive outcome. The sample holds actives, similar compounds and a random draw of the others, so the mix is not that of the screen. No rule for the calls is given here.
# Target: Ataxin-2 (Homo sapiens) (UniProt Q99700)
# Experiment: qHTS for Inhibitors of ATXN expression.
# Format: functional
# Sequence of Ataxin-2 (Homo sapiens) (Q99700 whole entry): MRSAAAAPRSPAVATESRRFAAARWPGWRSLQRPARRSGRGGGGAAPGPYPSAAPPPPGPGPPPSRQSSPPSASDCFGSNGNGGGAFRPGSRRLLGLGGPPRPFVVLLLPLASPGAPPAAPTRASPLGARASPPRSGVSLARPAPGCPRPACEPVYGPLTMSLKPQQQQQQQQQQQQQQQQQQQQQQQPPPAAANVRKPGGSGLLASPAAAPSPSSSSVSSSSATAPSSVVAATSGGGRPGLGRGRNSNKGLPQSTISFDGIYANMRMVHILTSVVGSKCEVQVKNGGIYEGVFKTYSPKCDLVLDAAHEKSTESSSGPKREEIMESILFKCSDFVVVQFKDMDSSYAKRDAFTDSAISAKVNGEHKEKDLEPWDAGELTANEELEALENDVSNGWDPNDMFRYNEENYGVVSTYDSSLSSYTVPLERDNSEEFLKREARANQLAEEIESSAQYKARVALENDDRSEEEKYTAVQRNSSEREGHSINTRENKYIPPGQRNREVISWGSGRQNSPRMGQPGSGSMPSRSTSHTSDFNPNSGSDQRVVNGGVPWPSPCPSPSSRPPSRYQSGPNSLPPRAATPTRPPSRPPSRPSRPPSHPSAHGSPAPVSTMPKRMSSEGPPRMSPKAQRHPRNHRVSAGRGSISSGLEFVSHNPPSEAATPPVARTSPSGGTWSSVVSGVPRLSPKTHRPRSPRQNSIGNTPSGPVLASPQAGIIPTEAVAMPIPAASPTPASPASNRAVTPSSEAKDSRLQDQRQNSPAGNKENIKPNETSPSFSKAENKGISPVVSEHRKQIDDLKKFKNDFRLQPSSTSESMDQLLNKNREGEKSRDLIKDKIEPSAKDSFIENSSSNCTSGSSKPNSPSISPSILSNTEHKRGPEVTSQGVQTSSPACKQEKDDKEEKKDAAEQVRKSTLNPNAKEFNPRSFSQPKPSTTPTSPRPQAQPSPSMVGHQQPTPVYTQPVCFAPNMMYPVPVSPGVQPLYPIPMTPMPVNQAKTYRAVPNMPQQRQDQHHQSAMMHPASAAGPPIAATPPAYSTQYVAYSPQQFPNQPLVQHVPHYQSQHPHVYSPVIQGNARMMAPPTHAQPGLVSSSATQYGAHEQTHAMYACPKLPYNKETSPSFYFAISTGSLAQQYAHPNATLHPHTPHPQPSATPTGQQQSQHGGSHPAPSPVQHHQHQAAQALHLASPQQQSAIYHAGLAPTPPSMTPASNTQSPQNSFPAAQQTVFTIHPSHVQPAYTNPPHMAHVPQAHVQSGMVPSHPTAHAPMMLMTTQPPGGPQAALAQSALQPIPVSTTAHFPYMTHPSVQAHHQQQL
row,SMILES,Potency
1,COc1ccc(N2C(=O)/C(=C\NNS(=O)(=O)c3ccc(C)cc3)c3ccccc3C2=O)cc1OC,inactive
2,Cn1cc(CN2CCc3c([nH]c4ccccc34)C2C2CCCCC2)cn1 (configuration not stated),inactive
3,COCC(=O)N1CCC(n2nccc2NC(=O)CCOc2ccccc2)CC1,inactive
4,O=C(NN/C=C1\C(=O)N(Cc2ccccc2)C(=O)c2ccccc21)c1cccnc1,inactive
5,CN(C(=O)COC(=O)c1ccc([N+](=O)[O-])cc1N)c1ccccc1,inactive
6,CCCCCCNC(=O)O[C@H]1CN(C(=O)OC(C)C)N(C(=O)OC(C)C)[C@@H]2CN(S(=O)(=O)c3ccc(C)cc3)C[C@]12O,22.4 µM (active)
7,CN(C)c1ccc(C(C[N+](=O)[O-])c2c(N)n(C)c(=O)n(C)c2=O)c(F)c1C#N (configuration not stated),25.1 µM (active)
8,CCOC(=O)C1CCN(Cc2ccc3ccccc3c2)CC1,inactive
9,C#CCNC(=O)C[C@@H]1C[C@@]2(C(=O)OCC)CCCC=C2N(CCCCCCCC)C1=O,20 µM (active)
10,O=C(N/N=C/c1ccc(N2CCOCC2)cc1)c1ccccc1OCCOc1ccccc1,inactive
11,CSc1ccccc1C(=O)NCc1nc(-c2cccc(NC(=O)c3ccoc3C)c2)oc1C,25.1 µM (active)
12,N#Cc1c(O)nc2c(c1-c1cccnc1)COc1ccccc1-2,inactive
13,COc1ccc(-c2onc3ccc(C(C)=O)cc23)cc1,inactive
14,CC(NC(=O)/C(C#N)=C/c1ccc(OCC(=O)O)cc1)c1ccccc1 (configuration not stated),inactive
15,O=C(Oc1ccc2c(-c3ccccc3)cc(=O)oc2c1)c1cccs1,inactive
16,CNc1cncc(-c2ccc(S(C)(=O)=O)cc2)n1,inactive
17,Cc1ccc(C)c(-n2c(N)c(C#N)c3nc4ccccc4nc32)c1,inactive
18,CC1=CC(c2ccccc2)n2nc(NC(=O)CCCC(=O)O)nc2N1 (configuration not stated),inactive
19,COCCN(CC(=O)NC1CCCCC1)C(=O)/C=C/C(=O)c1ccc(OC)cc1O,23.8 µM (active)
20,CC(C)(C)c1ccc(C2Sc3ccccc3NC3=C2C(=O)c2ccccc23)cc1 (configuration not stated),39.8 µM (active)
21,CCOc1cc(/C=C/C(=O)Nc2ccc(C(=O)NCCN(CC)CC)cc2)ccc1OCC(C)C,22.4 µM (active)
22,O=C(COC(=O)Cc1c[nH]c2ccccc12)Nc1cc(S(=O)(=O)N2CCOCC2)ccc1Cl,inactive
23,Cc1nc(NS(=O)(=O)c2ccccc2)sc1C(=O)NN,inactive
24,COC(=O)c1ccc(COc2ccc(C(C)(C)C)cc2)o1,inactive
25,N#C/C(=C\c1cccnc1)c1nc2ccccc2[nH]1,inactive

row,SMILES,Potency
1,Cc1c(N=C2N=C(NC(=O)Nc3ccc(Cl)cc3)c3ccccc32)c(=O)n(-c2ccccc2)n1C,inactive
2,CC(C)OCCCn1c(NN)nc2ccccc2c1=O,inactive
3,COc1ccc2c3c(cccc13)C(=O)CC2,inactive
4,CCCCCCCNC(=O)C1(CC2CC(c3cccc(Br)c3)=NO2)CCNCC1 (configuration not stated),31.6 µM (active)
5,CN(C)CCCN(C(=O)C1COc2ccccc2O1)c1nc2ccc(F)cc2s1 (configuration not stated),inactive
6,COCCCn1c(=O)/c(=C/c2ccccc2OC(C)C)s/c1=C(\C#N)C(=O)Nc1ccc(C(=O)O)cc1,inactive
7,NS(=O)(=O)c1ccc(CNC(=O)CNC(=O)Cc2ccccc2)cc1,inactive
8,NC(=O)c1ccsc1NC(=O)COC(=O)CNC(=O)c1ccc(F)cc1,inactive
9,COCc1cc(O)nc(-c2ccc(C(F)(F)F)cc2)n1,inactive
10,N#Cc1c(N2CCCCC2)nc(N)c2c(N)nc3c(c12)CC(CCl)O3 (configuration not stated),inactive
11,O=CN/C=C/c1cc(O)ccc1O,35.5 µM (active)
12,CCc1c(C2(O)CCCCC2)[nH]c2ccc(C(F)(F)F)cc12,25.1 µM (active)
13,CC(C)OC(=O)c1ccc(NCc2cc(O)ccc2O)cc1Cl,20 µM (active)
14,Cc1cc(C)c2oc(C(=O)N3CCN(C)CC3)cc(=O)c2c1,inactive
15,O=C(O)CCNc1nc(-c2ccccc2)c2cc(Br)ccc2n1,inactive
16,N=c1oc2cc(O)ccc2cc1C(=O)Nc1ccc(F)cc1,inactive
17,N=c1c(C(=O)NC2CCCC2)cc2c(=O)n3ccccc3nc2n1Cc1ccccc1,inactive
18,CC(Oc1ccccc1F)c1nnc(SCC(=O)N(c2ccccc2)C2CCS(=O)(=O)C2)o1 (configuration not stated),inactive
19,O=C(C(Cc1ccccc1)n1cccc1)N1CCCCC1 (configuration not stated),inactive
20,Cc1c(N(C)S(=O)(=O)c2cccc(C(=O)NCc3cccnc3)c2)c(=O)n(-c2ccccc2)n1C,inactive
21,C[C@H]1CCC[C@]2(C)C[C@H]3OC(=O)C(CN4CCCCCC4)[C@H]3C=C12 (some centres not stated),39.8 µM (active)
22,Cc1nc(NC(=O)/C=C/c2ccccc2)sc1C(=O)Nc1ccc(Cl)cc1,39.8 µM (active)
23,CN(C)Cc1c(O)ccc2cc(-c3nc4ccccc4n3C)c(=O)oc12,inactive
24,COc1ccccc1-c1nnc(-c2ccc(C)cc2)o1,inactive
25,CCOc1cc(CNCCCN2CCOCC2)cc(Br)c1OCC(=O)Nc1cccc(C(F)(F)F)c1,20 µM (active)

row,SMILES,Potency
1,COc1ccc(CN(CCC(c2ccccc2)c2ccc(OC(C)C)cc2)C(=O)CCl)cc1OC (configuration not stated),6.31 µM (active)
2,Cc1ccc(S(=O)(=O)N2C[C@H]3n4c(=O)ccc(=O)n4C[C@H](OC(=O)NCc4ccccc4F)[C@@]3(O)C2)cc1,35.5 µM (active)
3,CCN1CCN(S(=O)(=O)c2ccc3c4c(cccc24)C(=O)N3CC)CC1,inactive
4,Cc1cc(C)c2c(N)c3ccccc3nc2n1,inactive
5,Cn1cc(/C=N/NC(=O)c2cc3cc(Br)ccc3o2)c2ccccc21,inactive
6,O=C1CCn2c1c(O)c1ccccc1c2=O,inactive
7,Cn1c(=O)c2nc3ccc(NC(=O)C(F)(F)F)cc3nc2n(C)c1=O,inactive
8,CC(C)CN(CC(C)C)S(=O)(=O)c1ccc(C(=O)Nc2sc3c(c2C(N)=O)CC(C)(C)NC3(C)C)cc1,inactive
9,Cc1ccc2sc(N(CCCN(C)C)C(=O)CCS(=O)(=O)c3ccccc3)nc2c1C,22.4 µM (active)
10,CCCCCCCN(C(=O)CCl)c1cccc(C)c1,14.1 µM (active)
11,COc1ccc(C(=O)c2sc(Nc3ccccc3)nc2C)cc1,inactive
12,COc1ccc(-c2cc(Cl)cc3c(=O)c4ccccc4n(C)c23)cc1F,inactive
13,N#Cc1cc(-c2ccccc2)[nH]c1-c1nccc2ccccc12,inactive
14,Cc1ccc(C)c(N(C(=O)c2snc(C(N)=O)c2N)C(C(=O)NCC2CCCO2)c2ccc(C)o2)c1 (configuration not stated),inactive
15,O=C(CN1C(=O)CCC1=O)Nc1nc(-c2ccc3ccccc3c2)cs1,inactive
16,CC(=O)N/N=C/c1cc(C(C)(C)C)cc(/C=N/NC(C)=O)c1O,inactive
17,COc1ccc(O)c(/C=N/NC(=O)CCC(=O)Nc2ccc(F)cc2)c1,inactive
18,CCC(=O)NC1=C(Cl)C(=O)C(NC(=O)CC)=C(Cl)C1=O,5.01 µM (active)
19,COc1cccc(C2=CC(c3ccccc3F)n3ncc(C(=O)Nc4ccc(F)cc4)c3N2)c1 (configuration not stated),inactive
20,COc1ccc(C(=O)Nc2ccc(OCC(=O)N3CCOCC3)cc2)c(OC)c1OC,inactive
21,CN1CCN(c2ccc(NC(=O)c3sc4ccccc4c3Cl)cc2)CC1,inactive
22,COCC(C)NC(=O)c1cc(-c2ccc(O)cc2)on1 (configuration not stated),inactive
23,O=C(C[C@H]1C[C@H](C(=O)N2CCCCC2)[C@@]2(CCc3ccccc3)c3[nH]c4cc(-c5ccco5)ccc4c3CCN2C1=O)NCCN1CCOCC1,31.6 µM (active)
24,Cc1cccn2c(=O)c3cc(C(=O)NC4CCCC4)c(=N)n(CCc4ccccc4)c3nc12,inactive
25,CC(=O)Oc1c(-c2ccco2)oc2ccccc2c1=O,inactive

row,SMILES,Potency
1,COC(=O)c1cc(=O)n(Cc2ccco2)/c(=N/c2ccc(F)c(Cl)c2)s1,3.16 µM (active)
2,O=C(Cc1cccs1)N1CCN(S(=O)(=O)c2ccc(Cl)c(C(F)(F)F)c2)CC1,inactive
3,CN(CCCC(=O)N1CCN(c2ncccn2)CC1)S(=O)(=O)c1ccc(F)cc1,inactive
4,ClCc1nnc(-c2cc3c(s2)CCCC3)o1,39.8 µM (active)
5,CC(=O)Nc1ccc(N/C=C(\C=O)c2nc3ccccc3o2)cc1,inactive
6,O=[N+]([O-])c1cc(/C=N/N=C(/Nc2ccccn2)c2ccccn2)ccc1O,2.67 µM (active)
7,Cc1c(CN2CCC(CO)(Cc3cccc(C(F)(F)F)c3)CC2)c2ccccc2n1C,39.8 µM (active)
8,O=C(COC(=O)c1cccc([N+](=O)[O-])c1)NNC(=O)c1cccs1,inactive
9,CNC(=O)c1ccc(-c2sc3nc(N4CCOCC4)c4c(c3c2N)CC(C)(C)OC4)o1,inactive
10,CCN(CC)C(=O)C1=C(C)N(Cc2ccc(C(C)(C)C)cc2)C(=O)C(CC(=O)NC(c2ccccc2)c2ccccc2)C1 (configuration not stated),28.2 µM (active)
11,Cn1c(=O)c([N+](=O)[O-])c(Cl)c2ccccc21,29.9 µM (active)
12,COc1ccc(CCNS(=O)(=O)c2ccc3c(c2)CCCC3)cc1OC,inactive
13,C=CCn1cc[n+](-c2nc3ccccc3nc2[N-]S(=O)(=O)c2cccs2)c1,inactive
14,O=C(OCc1ccccc1)c1ccc(NCc2cc(O)ccc2O)cc1,8.91 µM (active)
15,O=c1oc2cc(O)ccc2cc1-c1nc2c(s1)CCc1ccccc1-2,inactive
16,Cc1cccc(C2C=C(c3ccc(C)c(C)c3)Nc3nnnn32)c1 (configuration not stated),inactive
17,CCOC(=O)N1CCC2(CC1)C(C#N)=C(N)Oc1c2sc2nc(C)cc(C)c12,25.1 µM (active)
18,Cc1ccc2nc3c(cc2c1)c(C)nn3-c1ccccc1,inactive
19,Cc1nc2ccccc2n1/N=C/c1ccc([N+](=O)[O-])s1,23.8 µM (active)
20,O=C(CN1CCCc2ccccc21)Nc1ccccc1[N+](=O)[O-],inactive
21,COc1cc(/C=C/c2ccc3cccc(OC)c3n2)c(OC(C)=O)c([N+](=O)[O-])c1,35.5 µM (active)
22,COCc1cc(C)nc2sc(C(=O)Nc3ccccc3F)c(N)c12,inactive
